Experiment [1] concerns the target Thyrotropin-releasing hormone receptor (Homo sapiens) (UniProt P34981). The experiment can be described thus: qHTS assay to identify small molecule agonists of the thyrotropin-releasing hormone receptor (TRHR) signaling pathway (AID 1346891; calls by dose curve; note: series mostly up to about 58 µM). The gist of the method: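 Screening of agonists relied on calcium signalling in HEK293 cells expressing human TRHR: dye loading 2 h at 37 °C preceded compound addition and a 3-min fluorescence time course.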
Background: In qHTS, concentration-response curves come from the screen itself.

Experiment [2] can be described thus: Human pregnane X receptor (PXR) small molecule agonists, qHTS cell viability counter screen (AID 1346977). Note: nearly all actives have a fitted effect of over 50% in size. The gist of the method:
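Tox21 qHTS format; PXR-Luc HepG2, 2,000/well, charcoal-stripped FBS 5%. Cpd exposure 24hr. Read: CellTiter-Fluor fluorescence, multiplexed with luciferase.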

Experiment [3] is described as follows: Caspase-3/7 induction in CHO-K1 cells by small molecules, qHTS cell viability counter screen (AID 1346979). Note: nearly all actives have a fitted effect of over 35% in size. The gist of the method: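 CellTiter-Fluor viability check, qHTS format: wild-type CHO-K1, 16hr compound treatment, 1hr reagent incubation, fluorescence read.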
The nature of experiment [4]: Caspase-3/7 induction in CHO-K1 cells by small molecules, qHTS assay (AID 1346980). Note: nearly all actives have a fitted effect of over 15% in size. The gist of the method: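 Luminescent Caspase-Glo 3/7 read (30min, room temperature) quantified apoptosis induction. Cells were wild-type CHO-K1, treated with compound for 17hr at 37 C and 5% CO2.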
A short description of experiment [5]: Caspase-3/7 induction in HepG2 cells by small molecules, qHTS cell viability counter screen (AID 1346981). Note: series mostly up to about 92 µM; nearly all actives have a fitted effect of over 30% in size. The gist of the method: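 Multiplexed with the caspase-3/7 assay: HepG2 cells, 16 hr compound treatment, CellTiter-Fluor viability detection by fluorescence.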
The target of experiment [6] is Nuclear receptor subfamily 1 group I member 2 (Rattus norvegicus) (UniProt Q9R1A7). In words: Rat pregnane X receptor (rPXR) activation by small molecules, qHTS assay (AID 1346983). Note: nearly all actives have a fitted effect of over 20% in size. Particulars: rPXR luciferase reporter cells, One-Glo luminescence, 24 h; active compounds read high. The gist of the method: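 Luminescent readout (One-Glo luciferase, 30 min room temperature) followed 24 hr compound treatment at 37 C of rPXR cells plated 2,000 per well and preincubated 5hr; qHTS format with compounds delivered in DMSO.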

For experiment [7], the target named is Cytochrome P450 2C9 (Homo sapiens) (UniProt P11712). In words: Cytochrome P450 Family 2 Subfamily C Member 9 (CYP2C9) small molecule antagonists: luciferase reporter qHTS assay (AID 1671198). For activity change, negative = inhibition: series mostly up to about 120 µM. Note: nearly all actives have a fitted effect of over 50% in size. Note: potency is the fitted concentration of half-maximal effect. The gist of the method: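 Enzyme-substrate mix preincubated with compound 10 min at room temperature; reaction started with NADPH regeneration solution, 1 h 37C. Luminescent luciferin product read after 20 min detection reagent.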
Sequence of Cytochrome P450 2C9 (Homo sapiens) (P11712 whole entry, looked up): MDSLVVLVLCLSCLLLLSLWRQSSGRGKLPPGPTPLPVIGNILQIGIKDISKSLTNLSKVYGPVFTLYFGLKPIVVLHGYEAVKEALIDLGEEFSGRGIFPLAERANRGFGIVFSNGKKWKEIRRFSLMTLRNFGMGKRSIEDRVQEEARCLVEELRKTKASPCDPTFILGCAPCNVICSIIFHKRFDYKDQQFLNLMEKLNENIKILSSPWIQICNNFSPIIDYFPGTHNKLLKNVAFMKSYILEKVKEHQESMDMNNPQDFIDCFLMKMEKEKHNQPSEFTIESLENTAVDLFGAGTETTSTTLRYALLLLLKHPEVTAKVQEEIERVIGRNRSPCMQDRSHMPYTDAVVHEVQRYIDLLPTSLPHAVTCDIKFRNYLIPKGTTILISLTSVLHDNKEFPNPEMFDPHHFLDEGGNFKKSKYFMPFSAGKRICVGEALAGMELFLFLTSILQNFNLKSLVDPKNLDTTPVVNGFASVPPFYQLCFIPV

In experiment [8] the target is Cytochrome P450 1A2 (Homo sapiens) (UniProt P05177). The experiment can be described thus: Cytochrome P450 Family 1 Subfamily A Member 2 (CYP1A2) small molecule antagonists: luciferase reporter qHTS assay (AID 1671199). For activity change, negative = inhibition: series mostly up to about 120 µM. Note: nearly all actives have a fitted effect of over 50% in size. Note: potency is the fitted concentration of half-maximal effect. The gist of the method:
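CYP1A2 turnover of a luminogenic substrate was quantified after 1 h with NADPH regeneration at room temperature. Furafylline served as positive control.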
(In general: A reporter such as luciferase makes a cellular process visible.)

In experiment [9] the target is Voltage-gated inwardly rectifying potassium channel KCNH2 (Homo sapiens) (UniProt Q12809). The experiment can be described thus: Human Ether-a-go-go-Related Gene (hERG) channel small molecule antagonists: fluorescence cell-based qHTS assay (AID 1671200).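 Note: hERG-expressing U2OS cells given a thallium stimulus after FluxOR II dye loading; series mostly up to about 77 µM; nearly all actives have a fitted effect of over 50% in size.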 The gist of the method:
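Kinetic two-minute fluorescence traces, sampled at 1 s, were collected following thallium stimulus of U2OS cells (1000 per well) that had been cultured overnight at 37 C and loaded with FluxOR II.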

For experiment [10], the target named is Nuclear receptor subfamily 1 group I member 2 (Homo sapiens) (UniProt O75469). The experiment can be described thus: Human pregnane X receptor (PXR) small molecule agonists, qHTS assay (AID 1346982). Note: nearly all actives have a fitted effect of over 35% in size. The gist of the method: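 We seeded PXR-Luc HepG2 cells in assay medium containing 5% charcoal-stripped FBS, added compounds 5 hr later, incubated 24 hr, and read luminescence with ONE-Glo reagent.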
Sequence of Nuclear receptor subfamily 1 group I member 2 (Homo sapiens) (O75469 whole entry, looked up): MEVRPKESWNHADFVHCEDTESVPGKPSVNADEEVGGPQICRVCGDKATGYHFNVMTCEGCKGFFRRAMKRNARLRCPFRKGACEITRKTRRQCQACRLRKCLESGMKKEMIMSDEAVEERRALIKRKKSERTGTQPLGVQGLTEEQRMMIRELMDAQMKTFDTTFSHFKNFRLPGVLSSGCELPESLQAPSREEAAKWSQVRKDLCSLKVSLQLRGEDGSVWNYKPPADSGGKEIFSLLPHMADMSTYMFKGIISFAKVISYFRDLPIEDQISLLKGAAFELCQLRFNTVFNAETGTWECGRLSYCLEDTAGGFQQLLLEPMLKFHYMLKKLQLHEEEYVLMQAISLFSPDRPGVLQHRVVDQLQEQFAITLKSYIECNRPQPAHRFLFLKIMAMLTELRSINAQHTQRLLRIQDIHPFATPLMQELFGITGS

Experiment [11] addresses Acetylcholinesterase (Homo sapiens) (UniProt P22303). In words: Acetylcholinesterase (AChE) small molecule antagonists: colormetric cell-based qHTS assay (AID 1347395; calls by dose curve; note: nearly all actives have a fitted effect of over 30% in size). The gist of the method:
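AChE inhibition read colorimetrically via DTNB–thiocholine in SH-SY5Y cells. Compound 30 min, substrate 90 min, both 37 C.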

Experiment [12] has the same target. The experiment can be described thus: Acetylcholinesterase (AChE) small molecule antagonists: enzyme-based qHTS assay (AID 1347397; calls by dose curve; note: nearly all actives have a fitted effect of over 55% in size). Conditions: Potency: AChE enzyme activity inhibition; outcome: AChE enzyme activity inhibition. The gist of the method: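 rhAChE 50 mU/mL (dispensed) + cpd or DMSO, 30 min RT; add DTNB/acetylthiocholine cocktail, 10 min RT; colorimetric thiocholine readout. qHTS, 1536-well format.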

The target is the same in experiment [13]. The experiment can be described thus: Acetylcholinesterase (AChE) small molecule antagonists: fluorescence cell-based qHTS assay (AID 1347398; calls by dose curve; note: nearly all actives have a fitted effect of over 50% in size). Particulars: Potency: AChE activity; outcome: AChE activity. The gist of the method: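 Read-out is Thiolite Green fluorescence at Ex/Em = 490/520 nm, formed by reaction with thiocholine released when cellular AChE in SH-SY5Y cells hydrolyzes acetylthiocholine. Compounds were preincubated 30 min at 37 C before substrate.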

For experiment [14] the target is unchanged. In words: Acetylcholinesterase (AChE) small molecule antagonists: enzyme-based qHTS assay with human liver microsomes (AID 1347399; calls by dose curve; note: nearly all actives have a fitted effect of over 60% in size). Particulars: Potency: qHTS inhibition; outcome: qHTS inhibition. The gist of the method:
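Recombinant human AChE (50 mU/mL in the enzyme mix) and human liver microsomes (0.25 mg/mL final) were preincubated with compound and NADPH (0.25 mg/mL final) for 30 min at 37 C. Acetylthiocholine/DTNB was then added; thiocholine was read colorimetrically after 10 min at room temperature.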

In experiment [15] the target is Cytochrome P450 2D6 (Homo sapiens) (UniProt P10635). The experiment can be described thus: Cytochrome P450 Family 2 Subfamily D Member 6 (CYP2D6) small molecule antagonists: luciferase reporter qHTS assay (AID 1671196). For activity change, negative = inhibition: series mostly up to about 120 µM. Note: nearly all actives have a fitted effect of over 50% in size. Note: potency is the fitted concentration of half-maximal effect. The gist of the method:
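Luminescence (RLU), read 20 min after detection reagent, indicated CYP2D6 conversion of proluciferin to luciferin during a 1 h NADPH-dependent reaction at room temperature.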

Experiment [16] deals with Cytochrome P450 2C19 (Homo sapiens) (UniProt P33261). In words: Cytochrome P450 Family 2 Subfamily C Member 19 (CYP2C19) small molecule antagonists: luciferase reporter qHTS assay (AID 1671197). For activity change, negative = inhibition: series mostly up to about 120 µM. Note: nearly all actives have a fitted effect of over 65% in size. Note: potency is the fitted concentration of half-maximal effect. The gist of the method: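 Enzyme-substrate mix with proluciferin substrate (P450-Glo CYP2C19 system) preincubated with compounds 10 min at room temperature; NADPH regeneration solution added, 37C for 1 h; detection reagent stops reaction, luminescence read after 20 min. Ketoconazole positive control.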
Sequence of Cytochrome P450 2C19 (Homo sapiens) (P33261 whole entry, looked up): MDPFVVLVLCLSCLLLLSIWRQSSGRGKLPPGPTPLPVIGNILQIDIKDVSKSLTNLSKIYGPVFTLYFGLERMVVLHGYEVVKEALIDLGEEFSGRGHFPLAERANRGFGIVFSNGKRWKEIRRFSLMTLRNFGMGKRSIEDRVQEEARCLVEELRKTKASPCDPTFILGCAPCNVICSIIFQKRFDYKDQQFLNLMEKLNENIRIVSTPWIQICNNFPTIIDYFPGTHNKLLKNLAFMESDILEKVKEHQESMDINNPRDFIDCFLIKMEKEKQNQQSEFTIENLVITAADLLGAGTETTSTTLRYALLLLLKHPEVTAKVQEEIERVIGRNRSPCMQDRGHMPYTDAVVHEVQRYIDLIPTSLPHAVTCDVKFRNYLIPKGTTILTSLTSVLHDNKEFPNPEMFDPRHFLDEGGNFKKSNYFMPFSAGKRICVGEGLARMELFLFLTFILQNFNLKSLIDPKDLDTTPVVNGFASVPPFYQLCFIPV

Experiment [17] concerns the target Cytochrome P450 3A4 (Homo sapiens) (UniProt P08684). In words: Cytochrome P450 Family 3 Subfamily A Member 4 (CYP3A4) small molecule antagonists: luciferase reporter qHTS assay (AID 1671201). The gist of the method: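 Proluciferin-to-luciferin conversion by CYP3A4, NADPH-regenerated, 1 h RT; luminescence read as RLU. Ketoconazole as control.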
A short description of experiment [18]: Caspase-3/7 induction in HepG2 cells by small molecules, qHTS assay (AID 1346978). Note: nearly all actives have a fitted effect of over 15% in size. The gist of the method:
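Caspase-3/7 induction was measured by Caspase-Glo 3/7 luminescence (30 min, room temperature) after a 17 hr compound exposure of wild-type HepG2 cells seeded at 2,000 per well and pre-incubated 5 hr.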

Unmarked numbers belong to inactive results. Inconclusive results are not listed. The source made the active and inactive calls. Unless noted, calls come from the whole dose curve; as a rule, active = well fitted curve in the direction sought with a large enough effect in the repeat runs; inconclusive = weak or mixed curves; inactive = no such curve, though single readings can be large; an effect the other way counts as inactive or inconclusive.
% is set by controls: 0 for no effect and ±100 for the full control effect.

Sequence of Cytochrome P450 1A2 (Homo sapiens) (P05177 whole entry, looked up): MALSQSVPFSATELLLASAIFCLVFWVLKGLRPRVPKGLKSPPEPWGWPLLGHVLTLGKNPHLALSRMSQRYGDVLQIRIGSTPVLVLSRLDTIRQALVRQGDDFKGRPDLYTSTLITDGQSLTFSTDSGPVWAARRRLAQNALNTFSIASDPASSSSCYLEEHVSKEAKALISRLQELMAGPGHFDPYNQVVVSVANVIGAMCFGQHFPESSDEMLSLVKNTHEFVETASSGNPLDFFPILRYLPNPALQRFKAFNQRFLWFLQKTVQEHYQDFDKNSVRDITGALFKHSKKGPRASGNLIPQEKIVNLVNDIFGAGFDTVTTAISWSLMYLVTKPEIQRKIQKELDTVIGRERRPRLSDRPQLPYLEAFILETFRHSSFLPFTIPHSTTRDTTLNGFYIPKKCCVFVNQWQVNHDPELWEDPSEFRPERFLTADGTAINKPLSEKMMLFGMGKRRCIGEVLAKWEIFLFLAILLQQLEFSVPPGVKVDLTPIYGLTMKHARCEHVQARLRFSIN
Sequence of Acetylcholinesterase (Homo sapiens) (P22303 whole entry, looked up): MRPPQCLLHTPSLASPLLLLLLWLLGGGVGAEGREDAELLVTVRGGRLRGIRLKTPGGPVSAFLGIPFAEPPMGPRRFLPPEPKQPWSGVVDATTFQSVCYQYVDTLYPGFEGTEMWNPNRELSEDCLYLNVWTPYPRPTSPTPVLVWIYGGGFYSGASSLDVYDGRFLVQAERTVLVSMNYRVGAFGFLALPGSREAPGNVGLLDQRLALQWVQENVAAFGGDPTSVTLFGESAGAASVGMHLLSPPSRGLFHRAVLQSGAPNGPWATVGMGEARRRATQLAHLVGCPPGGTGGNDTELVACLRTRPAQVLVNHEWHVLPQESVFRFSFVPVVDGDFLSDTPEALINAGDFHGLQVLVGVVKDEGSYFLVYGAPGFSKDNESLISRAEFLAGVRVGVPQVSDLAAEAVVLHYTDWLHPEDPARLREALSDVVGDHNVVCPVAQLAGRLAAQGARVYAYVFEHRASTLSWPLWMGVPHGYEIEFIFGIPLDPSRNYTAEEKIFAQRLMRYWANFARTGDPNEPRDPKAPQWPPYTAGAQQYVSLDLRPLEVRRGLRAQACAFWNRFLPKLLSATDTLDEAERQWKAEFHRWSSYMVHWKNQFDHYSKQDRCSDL
Sequence of Cytochrome P450 3A4 (Homo sapiens) (P08684 whole entry, looked up): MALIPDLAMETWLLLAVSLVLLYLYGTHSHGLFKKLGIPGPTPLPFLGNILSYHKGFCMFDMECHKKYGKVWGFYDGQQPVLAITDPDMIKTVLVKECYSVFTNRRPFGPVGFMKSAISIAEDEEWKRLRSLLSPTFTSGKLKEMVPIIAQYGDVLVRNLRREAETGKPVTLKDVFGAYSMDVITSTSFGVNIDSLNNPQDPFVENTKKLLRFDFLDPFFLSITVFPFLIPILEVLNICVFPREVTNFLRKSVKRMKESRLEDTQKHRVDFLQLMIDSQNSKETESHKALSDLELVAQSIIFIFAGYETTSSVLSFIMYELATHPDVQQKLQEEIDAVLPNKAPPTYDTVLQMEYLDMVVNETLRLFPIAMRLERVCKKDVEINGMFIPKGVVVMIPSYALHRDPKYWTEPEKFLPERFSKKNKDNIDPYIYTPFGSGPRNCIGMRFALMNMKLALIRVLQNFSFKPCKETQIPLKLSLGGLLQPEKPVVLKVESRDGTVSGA
Sequence of Voltage-gated inwardly rectifying potassium channel KCNH2 (Homo sapiens) (Q12809 whole entry, looked up): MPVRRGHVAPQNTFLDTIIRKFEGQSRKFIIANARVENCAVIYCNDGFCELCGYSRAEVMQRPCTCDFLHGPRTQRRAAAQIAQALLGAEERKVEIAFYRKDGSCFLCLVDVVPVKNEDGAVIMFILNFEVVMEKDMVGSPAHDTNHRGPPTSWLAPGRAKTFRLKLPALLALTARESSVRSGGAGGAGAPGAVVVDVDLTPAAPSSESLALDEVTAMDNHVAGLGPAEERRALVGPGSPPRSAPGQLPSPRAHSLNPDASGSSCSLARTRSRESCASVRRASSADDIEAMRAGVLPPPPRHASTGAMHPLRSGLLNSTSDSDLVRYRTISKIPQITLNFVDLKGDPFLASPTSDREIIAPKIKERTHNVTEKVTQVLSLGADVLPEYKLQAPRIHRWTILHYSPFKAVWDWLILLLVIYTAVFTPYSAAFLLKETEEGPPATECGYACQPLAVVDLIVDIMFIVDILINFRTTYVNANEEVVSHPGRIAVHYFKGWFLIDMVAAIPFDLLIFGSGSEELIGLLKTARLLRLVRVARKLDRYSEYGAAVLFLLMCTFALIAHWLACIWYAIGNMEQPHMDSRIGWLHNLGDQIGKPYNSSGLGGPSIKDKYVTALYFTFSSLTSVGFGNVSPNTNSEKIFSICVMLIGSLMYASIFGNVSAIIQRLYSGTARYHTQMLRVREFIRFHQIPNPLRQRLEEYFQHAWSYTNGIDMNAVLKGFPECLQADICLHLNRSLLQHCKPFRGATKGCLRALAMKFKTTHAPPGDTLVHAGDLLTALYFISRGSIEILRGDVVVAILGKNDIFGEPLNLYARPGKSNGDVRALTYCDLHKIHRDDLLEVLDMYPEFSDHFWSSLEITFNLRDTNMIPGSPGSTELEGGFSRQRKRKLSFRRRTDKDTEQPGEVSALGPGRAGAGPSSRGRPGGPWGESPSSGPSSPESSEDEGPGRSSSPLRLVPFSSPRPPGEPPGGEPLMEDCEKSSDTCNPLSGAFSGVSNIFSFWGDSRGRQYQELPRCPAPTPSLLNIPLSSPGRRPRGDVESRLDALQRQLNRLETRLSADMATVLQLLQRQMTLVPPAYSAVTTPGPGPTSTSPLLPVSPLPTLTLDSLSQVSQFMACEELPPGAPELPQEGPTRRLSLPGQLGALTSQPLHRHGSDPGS
Sequence of Cytochrome P450 2D6 (Homo sapiens) (P10635 whole entry, looked up): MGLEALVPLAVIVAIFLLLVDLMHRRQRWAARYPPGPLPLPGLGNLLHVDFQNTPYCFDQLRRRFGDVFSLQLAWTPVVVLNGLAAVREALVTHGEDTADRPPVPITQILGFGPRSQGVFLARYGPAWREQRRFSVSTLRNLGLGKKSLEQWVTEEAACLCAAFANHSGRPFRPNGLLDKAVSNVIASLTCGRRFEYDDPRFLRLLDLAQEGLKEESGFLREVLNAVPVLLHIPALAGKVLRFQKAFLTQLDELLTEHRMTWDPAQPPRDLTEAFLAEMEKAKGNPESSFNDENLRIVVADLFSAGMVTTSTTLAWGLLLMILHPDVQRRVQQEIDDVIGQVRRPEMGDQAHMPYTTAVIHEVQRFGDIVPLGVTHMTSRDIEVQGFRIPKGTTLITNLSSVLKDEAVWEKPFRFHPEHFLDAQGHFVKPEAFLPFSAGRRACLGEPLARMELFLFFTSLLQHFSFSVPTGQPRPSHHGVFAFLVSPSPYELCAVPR

For `C=CCN1CC[C@]23CCCC[C@H]2[C@H]1Cc1ccc(O)cc13`, the call in experiment [1] and in [4] was inactive. The Potency result in experiment [2], in [3], in experiment [5], in experiment [7], in experiment [8] and in [9] was “inactive” throughout. In addition, in experiment [6], the max activation is -1.31%.
For the molecule `Clc1cc2c(cc1Cl)Oc1cc(Cl)c(Cl)cc1O2`, the activation in experiment [1] is -0.214% [at 0.218 µM]; in experiment [10], -4.83% [at 0.349 µM]. Besides, the activity change, negative = cytotoxicity in experiment [2] is -5.16% [at 0.349 µM]; in experiment [3] it was 8.13% [at 0.349 µM]; in experiment [5], -3.38% [at 0.349 µM]. In addition, in experiment [4], the caspase-3/7 activation was 0.0442% [at 0.349 µM]. Also, the activity, negative = inhibition in [11] was -1.29% [at 0.435 µM]. The activity change, negative = inhibition in experiment [12] was 0.681% [at 0.435 µM]; in experiment [13], 4.87% [at 0.439 µM]; in experiment [14], -0.563% [at 0.435 µM]; in experiment [15] it was -1.99% [at 0.435 µM]; in experiment [16] it was -2.53% [at 0.435 µM]; in experiment [7], 2.52% [at 0.435 µM]. For the same molecule, the activity change, negative = inhibition in experiment [9] is 4.67% [at 0.29 µM]; in [17] it was -0.782% [at 0.435 µM].
For the molecule `COP(=O)(O)OC`, the molecule was called inactive in experiment [1] and in experiment [4]. In addition, the Potency result in experiment [2], in [3], in [5], in experiment [10], in experiment [11] and in experiment [12] was “inactive” in each case. Moreover, the Potency result in [13], in [14], in experiment [7], in experiment [9] and in experiment [17] was “inactive” in each case. In addition, the Potency was 18.5 µM (active) in experiment [16] and 32.8 µM (active) in experiment [8].
For the molecule `Clc1nc(Cl)nc(Nc2ccccc2Cl)n1`, the call in experiment [1] was inactive. The Potency result in experiment [2], in experiment [5], in experiment [11], in experiment [12], in experiment [13] and in experiment [15] was “inactive” each time. Further, the Potency entry in experiment [8], in experiment [9] and in [17] was “inactive” each time. The Potency in experiment [16] is 79.6 µM (active).
For `CC(C)(C)NC[C@H](O)c1ccc(O)cc1Cl`, the outcome in experiment [1] and in [4] was inactive. Besides, the Potency result in experiment [2], in [5], in experiment [10], in experiment [11], in [13] and in [14] was “inactive” in each case. Also, the Potency entry in experiment [16], in [7], in experiment [8], in experiment [9] and in [17] was “inactive” throughout. Moreover, in [15], the Potency was 30.9 µM (active).
In the case of `CCCOC(=O)c1cncn1C(C)c1ccccc1` (configuration not stated), the molecule was classed as inactive in experiment [1] and in [4]. For the same molecule, the Potency entry in [2], in experiment [3], in experiment [5], in experiment [10], in experiment [11] and in experiment [12] was “inactive” throughout. For the same molecule, the Potency result in experiment [13], in experiment [14] and in experiment [9] was “inactive” each time. Moreover, the Potency in [16] was 2.45 µM (active); in experiment [7], 13.8 µM (active); in experiment [8], 17.4 µM (active).
Regarding `NC1(c2ccccc2)CCCCC1`, the call in [1], in experiment [18] and in experiment [4] was inactive. Also, the Potency result in experiment [3], in [5], in experiment [10], in experiment [11], in experiment [12] and in experiment [13] was “inactive” in each case. Besides, the Potency entry in [14], in [7], in experiment [8], in experiment [9] and in experiment [17] was “inactive” in each case. The Potency in [15] is 31.4 µM (active).
As to `CC(Cl)(Cl)Cl`, the outcome in [1] and in [4] was inactive. In addition, the Potency result in experiment [2], in [3], in experiment [5], in [10], in experiment [11] and in experiment [13] was “inactive” in each case. The Potency result in [14], in experiment [16], in experiment [7], in experiment [8], in [9] and in [17] was “inactive” throughout.
